Most compounds without a hit are left out; they make up all but 2.1% or so of the library.
HIF act – HIF pathway transcriptional activation; activation, % at 7.5 µM (by protocol); U2OS HRE-luciferase reporter, luminescence; normalized: DMSO 0%, desferrioxamine 100%; actives 0.32% (n = 300,000);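 active = mean activation of at least 10% of the iron chelator positive control signal, with at least half of replicates also reaching 10%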
KLF5 inhibitor – suppresses KLF5 promoter-driven expression; DLD-1 KLF5 promoter-luciferase reporter, luminescence; inhibition, % at 5 µM; actives 0.23% (n = 290,000); AID 1700;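 active = inhibition above a per-plate limit of that plate's mean compound inhibition plus 3 SD, cut at about 60% in these data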;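 also: 0% = DMSO wells and 100% = LY294002 at 200 µM; higher means less KLF5 promoter-driven luciferase light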
aSyn UTR inh – 5' untranslated region of α-synuclein, MLPCN primary screen; inhibition, % (tested at 7.5 µM); actives 0.82% (n = 300,000); alpha-synuclein 5'UTR reporter, inhibitor activity; in the data active = inhibition above about 60%;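 also: H4 neuroglioblastoma cells stably carrying SNCA 5'UTR luciferase fusion; 0% = DMSO wells and 100% = positive control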
Wee1 stabilizer – inhibitors of human Wee1 degradation | P30291 | HeLa Luc-Wee1K328M stability, luciferase luminescence; 100% = proteasome inhibitor MG132 effect | reporter increase, % at 5 µM | actives 1.2% (n = 220,000) | AID 1321;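 active = activation above the mean of all tested compounds plus 3 SD, set per screening run, cut at about 8.8% in these data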;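 also: cells exposed to compound for 20 h before luminescence read; 0% = DMSO alone and 100% = MG132 at 30 µM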
Target sequence (P30291 whole entry K328M): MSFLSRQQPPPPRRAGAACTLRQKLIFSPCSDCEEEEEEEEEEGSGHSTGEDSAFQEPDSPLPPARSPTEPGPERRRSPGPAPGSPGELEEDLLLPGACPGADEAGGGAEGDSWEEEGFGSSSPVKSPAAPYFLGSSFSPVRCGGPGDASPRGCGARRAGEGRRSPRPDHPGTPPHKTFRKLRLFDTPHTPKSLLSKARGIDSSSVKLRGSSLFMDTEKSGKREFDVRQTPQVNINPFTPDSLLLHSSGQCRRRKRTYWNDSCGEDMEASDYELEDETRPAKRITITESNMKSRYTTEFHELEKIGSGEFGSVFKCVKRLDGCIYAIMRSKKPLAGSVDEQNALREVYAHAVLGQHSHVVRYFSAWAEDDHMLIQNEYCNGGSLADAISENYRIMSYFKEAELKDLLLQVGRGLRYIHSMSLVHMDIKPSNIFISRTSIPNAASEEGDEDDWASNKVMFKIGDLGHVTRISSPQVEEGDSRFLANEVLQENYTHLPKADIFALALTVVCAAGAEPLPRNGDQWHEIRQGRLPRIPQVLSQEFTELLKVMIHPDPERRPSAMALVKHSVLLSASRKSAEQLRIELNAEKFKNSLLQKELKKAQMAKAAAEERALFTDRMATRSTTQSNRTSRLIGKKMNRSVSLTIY
Platelet DG rel – modulates dense granule release in human platelets; human platelet-rich plasma, SFLLRN dense granule ATP release, luminescence; inhibition, %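 (compounds screened at 7.5 µM in platelet-rich plasma)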; actives 0.22% (n = 300,000); AID 1663;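 active = mean replicate score, as percent of positive control, at or above 50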
Starred values were filed as active, the others as inactive; ? = inconclusive; nt = no result shown.

SMILES	HIF act	KLF5 inhibitor	aSyn UTR inh	Wee1 stabilizer	Platelet DG rel
Cc1cccc(CSC(Nc2ccc(F)cc2)=C(C#N)C#N)c1	1	-4	32	-3	-10
CC(C)OC(=O)/C(C#N)=C/c1cn(C)c2ccccc12	1	-2	-58	7	10
CCCCc1nnc(SCC(=O)Nc2nccs2)n1CC	-3	2	2	nt	5
CC1(C)Oc2cc3oc(-c4cc(O)cc(O)c4)cc3cc2CC1O (centres undefined)	-2	nt	97*	nt	7
CCCCCCN1C=CC(=C2C(=O)c3ccccc3C2=O)C=C1	-7	-92	107*	-4	8
CCSc1ncc(/C=N/Nc2ccccc2)n1C	1	18	-109	0	26
COc1ccccc1C(=O)NC(C)c1cccc2ccccc12 (centres undefined)	0	-4	-6	nt	-13
COc1ccccc1OC(C)C(=O)N(Cc1ccco1)C1CCS(=O)(=O)C1 (centres undefined)	0	3	-11	nt	2
COc1cnc(-c2ccccn2)nc1N(C)C	78*	4	99*	1	-1
COc1ccc(N2CC(C(=O)Nc3cc(C)ccn3)CC2=O)cc1 (centres undefined)	0	-4	-25	2	4
COC(=O)/C=C/c1ccc2c(c1)OCO2	-1	12	-22	1	-5
COCC(=O)n1nc(NCc2ccc(OC)cc2)nc1NCc1ccc(OC)cc1	0	-36	6	2	6
C/C(=N\NC(=O)C1=NNC(=O)C1C)c1cccs1 (centres undefined)	1	-22	-81	5	2
Cc1[nH]n(-c2ccccc2)c(=O)c1/C=N/Nc1nncc(-c2ccccc2)n1	0	35	91*	2	-4
CCOC(=O)c1ccc(NC(=O)/C=C/c2cccs2)cc1	5	-81	-251	11*	2
O=C(NC(=O)c1ccccc1)Nc1ccccc1	3	15	72*	nt	3
O=C(Nc1ccc(N2CCN(Cc3ccccc3F)CC2)cc1)c1ccc([N+](=O)[O-])o1	-5	19	105*	nt	-14
Cc1cc(NC(=O)c2cc3cccc([N+](=O)[O-])c3[nH]2)ccc1F	3	-123	-93	17*	4
COc1ccccc1-c1cc(C(F)(F)F)nc(S(=O)(=O)CCCC(=O)Nc2cc(C)on2)n1	0	-4	-65	-1	nt
COc1cc(C(=O)OCC(=O)NC(=O)C2CCCCC2)ccc1OC(F)F	0	-12	-14	9.8*	10
Cc1cc(C(=O)N/N=C/c2cc(N=Nc3ccccc3)ccc2O)n[nH]1	19*	18	66*	5	-10
CC(=O)NC(CC(=O)NNC(=O)c1cc2ccccc2cc1O)c1ccccc1 (centres undefined)	0	-40	9	nt	3
CC(=O)c1cccc(NC(=O)COC(=O)[C@@H](NC(=O)OCc2ccccc2)C(C)C)c1	-1	-3	-7	0	?
Cc1cc(NC(=O)CCSc2nc(-c3ccco3)cc(C(F)(F)F)n2)no1	0	-5	20	0	-1
Cc1ccccc1CN1CCN(C2CCC2)CC1CCO (centres undefined)	-1	-28	8	nt	-1
SMILES	HIF act	KLF5 inhibitor	aSyn UTR inh	Wee1 stabilizer	Platelet DG rel
CCCc1ccc(-c2cc(NC(=O)CSc3nnc(N)s3)n(-c3ccccc3)n2)cc1	2	-108	-146	10*	6
COC(=O)N/N=C/c1cc(N=Nc2ccccc2)ccc1O	-1	-39	-38	0	1
COc1ccc(/C=C/C(=O)c2ccc(NC(=O)c3cccs3)cc2)cc1OC	5	-48	-94	9.2*	-6
O=C1CNC(=S)N1Cc1ccc(F)cc1	0	6	-17	nt	8
CCc1ccc(-c2cc(C(=O)Nn3cnnc3)c3ccccc3n2)cc1	-2	55	74*	-4	45
CCn1c(COc2cc(C)ccc2C(C)C)nnc1SCC(=O)Nc1nccs1	0	-1	-2	11*	-1
COc1ccc(-c2nc(CC(=O)O)cs2)cc1OC	0	-13	-3	23*	-8
O=C1CN(c2ccccc2)C(=O)N1	48*	-15	6	1	2
Nc1ccc(C(=O)N/N=C\c2cc(N=Nc3cccc4ccccc34)ccc2O)cc1	14*	4	50	0	-4
CCOC(=O)CN1C(=O)C(CC)Oc2ccccc21 (centres undefined)	0	-16	16	17*	15
CCOc1ccccc1Nc1cc2n(c(=O)n1)CCc1cc(OC)c(OC)cc1-2	1	-3	59	nt	90*
COc1ccccc1C(=O)Nc1c[nH]c(=O)[nH]c1=O	-2	-9	8	nt	96*
Cc1ccc(-c2nc(SC(C)C(=O)N3CCCC3)n[nH]2)cc1 (centres undefined)	0	nt	-4	nt	-2
COc1cc(/C=N/NC(=O)c2nc(C)cc(C)n2)ccc1O	0	-9	-30	-1	5
COc1ccc(C(=O)N/N=C/c2cccc3cccnc23)cc1	12*	28	24	-3	1
NC(=O)[C@@H]1CCCCNc2c(F)cc([N+](=O)[O-])cc2C(=O)N[C@@H](CC(=O)O)C(=O)NCC(=O)N1	0	-7	9	17*	-1
CC(=O)c1ccc(NC(=O)CN(C)CC(=O)Nc2cccc(F)c2)cc1	0	-27	-13	2	3
COc1ccc(NC(=O)c2cnn(-c3ccccc3)c2C)cc1	2	-61	-62	nt	59*
CC(C)c1ccc(/C=C/C(=O)Nc2nncs2)cc1	0	-204	17	9.5*	-1
C/C(=N\NC(=O)c1cccc(Br)c1)c1ccccn1	1	39	108*	nt	-1
Cc1cccc(/C(N)=N/OC(=O)c2ccc3c(c2)OCO3)c1	1	-140	-116	7	64*
CCOc1ccccc1NC(=O)Nc1cccc(NC(C)=O)c1	0	-12	-4	2	3
CCOC(=O)c1c(NCc2ccccc2)n[nH]c1C	0	-11	28	0	-1
CC(C)NC(=O)C1CCN(C(=O)c2ccc(-c3ccccc3)cc2)CC1	0	-13	23	11*	3
COc1ccc(C=C2C(=O)c3ccccc3C2=O)cc1O	0	-18	-4	-2	30
CCCCc1ccc(-c2ccc(Br)cc2)nc1	1	-19	25	0	-1
CCN1CCN(CCCNC(=O)C2CCCN(c3nc4c(C)cc(C)cc4s3)C2)CC1 (centres undefined)	1	-67	-19	nt	1
O=C(Nc1ccc(F)cc1F)c1csc(-c2ccncc2)n1	1	-29	-52	-1	0
O=C(COC(=O)Cn1cnc2ccccc21)Nc1cc(S(=O)(=O)N2CCOCC2)ccc1Cl	0	-10	-5	0	6

High-throughput results as filed in PubChem.
